A selection: hits, their analogues and other compounds. The true share with any hit is near 1.5%.
BCLXL inh – inhibitors of human Bcl-xL, primary screen, biochemical, fluorescence polarization, HTS; Bcl-2-like protein 1 (Homo sapiens), Q07817; GST-Bcl-xL / FITC-Bim BH3 peptide fluorescence polarization; inhibition, % at 10.9 µM; 0.7% of 320,000 active;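 active = inhibition above the mean of all tested compounds plus 3 SD, cutoff set per campaign, cut at about 30% in these data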;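 also: 0% = DMSO wells and 100% = unlabeled Bim-BH3 peptide competitor; inhibitors lower millipolarization by displacing the labeled peptide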
Target sequence (Q07817 whole entry, looked up): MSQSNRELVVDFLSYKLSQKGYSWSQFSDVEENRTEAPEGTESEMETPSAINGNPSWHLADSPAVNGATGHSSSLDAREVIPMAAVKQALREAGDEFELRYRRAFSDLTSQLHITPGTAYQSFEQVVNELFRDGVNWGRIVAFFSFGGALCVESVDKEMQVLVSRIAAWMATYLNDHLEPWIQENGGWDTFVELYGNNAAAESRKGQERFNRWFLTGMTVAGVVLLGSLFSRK
E coli Lon inh – inhibitors of E. coli Lon protease, primary screen, biochemical, fluorescence polarization | purified E. coli Lon protease | inhibition, % at 7.94 µM | 0.42% of 360,000 active | AID 602123, 2011; in the data active = inhibition above about 13%, passing the limit was not always enough;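 also: 0% = enzyme with probe and DMSO and 100% = no enzyme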
MCL1 BIM primary – inhibitors of MCL1 binding to BIM-BH3, primary screen, biochemical, fluorescence polarization; GST-MCL1 / FITC-Bim-BH3 fluorescence polarization; 0.68% of 320,000 active; inhibition, % at 10.9 µM; AID 2057, 2009;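 active = inhibition above the mean inhibition of all tested compounds plus 3 SD, set per campaign, cut at about 40% in these data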;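 also: 0% = DMSO wells and 100% = unlabeled Bim-BH3 peptide control; higher means more loss of mP so more displacement of Bim peptide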
Target sequence (Q07820 whole entry, looked up): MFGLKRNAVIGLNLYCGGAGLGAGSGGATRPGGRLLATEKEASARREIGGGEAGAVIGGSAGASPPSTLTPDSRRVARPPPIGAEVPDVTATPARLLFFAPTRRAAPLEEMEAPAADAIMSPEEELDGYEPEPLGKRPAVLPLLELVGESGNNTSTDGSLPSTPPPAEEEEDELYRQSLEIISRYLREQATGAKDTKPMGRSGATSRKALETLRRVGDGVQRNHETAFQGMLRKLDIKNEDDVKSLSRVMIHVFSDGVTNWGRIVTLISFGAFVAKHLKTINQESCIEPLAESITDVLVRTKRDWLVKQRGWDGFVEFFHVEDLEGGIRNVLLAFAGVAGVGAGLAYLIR
MEX-5 binding – MEX-5 zinc finger RNA-binding disruptors – biochemical, C. elegans, fluorescence polarization, MLPCN library, primary screen | MEX-5/FITC-TCR2 RNA binding; hits give low values | AID 1832, 2009 | Zinc finger protein mex-5 (Caenorhabditis elegans), Q9XUB2 | 0.38% of 300,000 active | activity score (negative = inhibition of binding), % at 10 µM;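 active = inhibition past about -25% in most replicates, and total fluorescence under double the plate's negative control median, limit read from the data; inconclusive = replicates evenly split on the limit, or fluorescence at least double controls; inactive = too little inhibition in most replicates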;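 also: 0% = DMSO and -100% = 5 µM competing unlabeled TCR2 RNA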
GLD-1 TGE inh – GLD-1/TGE RNA complex disruptors, primary screen, biochemical, fluorescence polarization | purified GLD-1 + fluorescein TGE RNA | inhibition, % at 5.96 µM | 0.44% of 320,000 active | AID 2280, 2010;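 active = percent inhibition above a per-plate cutoff, the plate mean of test compounds plus 3 SD, cut at about 30% in these data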;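 also: 0% = DMSO wells with GLD-1 and probe and 100% = wells lacking GLD-1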
EBV gp42 block – Epstein-Barr virus gp42 inhibitors, primary screen, biochemical, uHTS, fluorescence polarization; Glycoprotein 42 (Epstein-Barr virus (strain AG876)), Q1HVG2; Fluorescence polarization binding assay, mP read-out; inhibition, % (tested at 21.74 µM); 0.42% of 220,000 active; in the data active = inhibition above about 50%
* = called active by the depositor; u = inconclusive; x = no result shown.

SMILES	BCLXL inh	E coli Lon inh	MCL1 BIM primary	MEX-5 binding	GLD-1 TGE inh	EBV gp42 block
CCn1c(C(=O)NC(C)c2ccc3c(c2)OCCO3)cc2sccc21 (stereo unspecified)	4.1	-1.5	-1.6	-2.4	3.2	-7.6
Cc1ccc(S(=O)(=O)Nc2ccc3c(c2)CC(=O)N([C@H](C)CO)C[C@@H](C)[C@H](CN(C)S(=O)(=O)c2ccccc2)O3)cc1	x	-12.4	x	x	11.9	x
COc1cccc(N2[C@@H](CC(C)=O)c3cc(C(F)(F)F)ccc3S2(=O)=O)c1	4.1	-0.9	-2.0	0.8	-7.7	x
CCN1CCN(C(CNS(=O)(=O)c2cccs2)c2cccnc2)CC1 (stereo unspecified)	3.9	0.8	1.6	0.5	8.8	-14.4
CCCCN(C(=O)COC(=O)CSc1ccc([N+](=O)[O-])cc1)c1c(N)n(CCC)c(=O)[nH]c1=O	1.7	-7.0	-1.3	-0.8	4.4	x
O=C1COc2ccccc2N1Cc1c(F)cccc1Cl	47.4*	-3.0	8.4	2.4	-2.2	x
CCN(CC(=O)NCc1ccc(Cl)cc1)C(=O)CSCC(=O)Nc1cccc(C)c1	-4.1	-7.4	-16.0	-2.5	6.0	x
CC(C)NC(=O)c1sc2nc(-c3cccs3)cc(-c3cccs3)c2c1N	0.8	x	-7.0	-10.0	-8.5	64.0*
CCOC(=O)c1cnc(N2CCN(c3ccccc3)CC2)[nH]c1=O	x	2.1	x	-1.7	x	x
CC(=O)c1ccc2c(c1)C1C=CCC1C(c1ccc(S(=O)(=O)N3CCOCC3)cc1)N2 (stereo unspecified)	22.4	-1.8	9.6	x	-0.8	6.5
COc1ccc(-c2nnc(Nc3ccc(S(=O)(=O)Nc4nccs4)cc3)c3ccccc23)cc1	x	-2.8	x	1.1	x	51.8*
CC(C)OC(=O)c1c(N)n(CCCN2CCOCC2)c2nc3ccccc3nc12	6.8	-9.7	7.8	0.1	2.3	-10.9
Cc1cccc(CN2CCN(C3CN(Cc4cn(Cc5cccc(Cl)c5)nn4)S(=O)(=O)C3)CC2)c1 (stereo unspecified)	x	0.2	x	x	x	x
Cc1ncc(CO)c(/C=N/NC(=O)c2cc(O)c(O)c(O)c2)c1O	x	x	x	-39.1*	x	-18.5
Cc1ccc(/C=C/C2=Cc3c(sc(NC(=O)CSc4n[nH]c(N)n4)c3C#N)C(C)(C)C2)o1	53.8*	x	60.7*	4.2	37.0*	76.8*
C=CCN1C(=O)/C(=C2/Sc3ccccc3N2CCCS(=O)(=O)O)SC1=S	16.1	-5.3	35.1	-0.7	-1.8	-14.1
CCOC(=O)C(=O)C1=CN(Cc2ccccc2)C=C(C#N)C1	43.5*	7.3	46.9*	0.9	25.3	x
CCOc1ccc(-c2c(C#N)c(N)nc3sc(C(=O)c4ccccc4)c(N)c23)cc1	3.5	-3.2	1.8	u	4.2	70.2*
CCOc1ccccc1NC(=O)Nc1cccc(NC(C)=O)c1	3.3	9.2	-0.5	1.2	-9.3	-19.0
CCc1c(C)nc(SCC(=O)c2cccs2)c(C#N)c1C	-0.8	-43.7	-7.3	-33.6*	-23.8	-19.7
O=C(Nc1ccccc1)OCCOc1ccc(Cl)cc1Cl	x	-3.8	x	x	x	x
CCOn1c(=O)c(-c2cc3ccccc3o2)[n+]([O-])c2ccccc21	12.7	-8.9	10.3	-42.8*	18.6	-14.2
O=C(N/N=C/c1ccccc1Cl)c1nc2ccc([N+](=O)[O-])cc2c(=O)[nH]1	8.7	-3.4	16.9	-1.7	-2.4	96.7*
Cc1cccn2c(=O)c3cc(C(=O)NCC4CCCO4)c(=N)n(CCN4CCOCC4)c3nc12 (stereo unspecified)	0.3	6.6	-0.9	-6.3	-8.0	-20.7
CN(C)C=Nc1nc2ccccc2nc1N1CCCC1	42.8*	14.8	41.3*	2.9	17.0	-0.1
SMILES	BCLXL inh	E coli Lon inh	MCL1 BIM primary	MEX-5 binding	GLD-1 TGE inh	EBV gp42 block
S=C(Nc1ccc2nc(-c3ccccn3)c(-c3ccccn3)nc2c1)N1CCCCC1	x	13.8	x	x	x	54.6*
O=C(CN(C1CCCCC1)S(=O)(=O)c1ccccc1)N1CCCC1	1.8	-7.3	10.5	-0.7	0.2	-15.5
CCOC(=O)C1c2cccc(O)c2CCN1C(C)=O (stereo unspecified)	x	3.9	x	x	x	x
CCCCCn1c(=O)[nH]c2cc(C(=O)O)ccc2c1=O	8.6	2.1	8.0	0.7	-0.3	-11.2
CC12CN3CC(C)(CN(C1)C3c1ccc3c(c1)OCO3)C2O (stereo unspecified)	1.6	-0.5	5.0	0.9	1.6	-21.2
CCOc1ccc(S(=O)(=O)Nc2cc(SCC(=O)O)c(O)c3ccccc23)cc1	x	23.7	x	-50.9*	x	x
COc1ccc(-c2csc(NC(=O)CSc3nc(C)nc4sc(C(=O)O)c(C)c34)n2)cc1	15.5	0.3	8.3	0.1	-4.7	65.1*
C[C@H](NC(=O)c1nc[nH]c1C(=O)N(C)CCO)c1ccccc1	x	0.1	x	x	x	x
c1ccc(-c2nn3c(Cn4nnc5ccccc54)nnc3s2)nc1	37.6*	-0.4	48.0*	-3.7	13.6	20.5
COc1ccc(-c2[nH]ncc2CNC(C)CCn2cccn2)c(F)c1 (stereo unspecified)	4.0	5.6	4.6	0.9	-2.7	-13.0
COc1cccc(/C=N/NC(=O)c2ccncc2)c1OC(=O)c1ccc(Br)cc1	34.0*	0.3	37.6	-0.9	26.7	x
CCOC(=O)C1CCN(C(=O)C(=O)Nc2ccc3nc4n(c(=O)c3c2)CCCCC4)CC1	-1.9	-5.9	-2.4	-3.1	6.1	x
CC1CCCN(c2nc3ccccc3nc2C(C#N)S(=O)(=O)c2cccs2)C1 (stereo unspecified)	21.8	-9.7	18.1	-50.3*	9.2	-1.1
COc1ccccc1C(=O)N/C(=C/c1ccco1)C(=O)Nc1cccc(C(=O)O)c1	30.7*	-25.1	29.2	-5.9	13.6	x
COc1ccc(C2=NN(c3ccc(C=O)cc3)C(c3ccccc3)C2)cc1 (stereo unspecified)	1.8	x	-4.1	3.1	-11.7	x
COc1cccc(CNC(=O)c2ccc(CS(=O)Cc3ccc(C)cc3)o2)c1 (stereo unspecified)	4.0	-4.6	2.9	0.7	-2.7	x
N#C/C(=C\c1cccnc1)C(=O)Nc1ccccc1	30.7*	-0.5	27.2	x	28.6	-5.8
Cc1ccc(C)c(S(=O)(=O)Nc2cc(SCC(=O)O)c(O)c3ccccc23)c1	24.2	33.5*	36.2	x	14.2	-5.6
O=C1CS/C(=N\N=C\c2ccco2)N1c1ccccc1	6.6	-3.3	21.1	1.0	-2.9	7.1
CCCn1c(O)c(CN2CCCCC2)c(C)c(C#N)c1=O	23.5	5.5	17.9	-51.1*	22.6	-4.2
